A short description of assay [1]: NCI Yeast Anticancer Drug Screen. Data for the rad50 strain (AID 155).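 Further: 0% = growth of vehicle-only cultures of the same strain.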 Particulars: S. cerevisiae rad50 strain growth inhibition, stronger effect = higher value. In a few lines: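 Cells are treated with compound, grown, and their growth is then scored against vehicle-only cultures of the same repair-deficient yeast strain.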
A short description of assay [2]: NCI Yeast Anticancer Drug Screen. Data for the mec2-1 strain (AID 157). Conditions: S. cerevisiae mec2-1 strain, stronger effect = higher value. In a few lines: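 Test agents were screened against the mec2-1 yeast strain, with defined DNA repair or cell cycle alteration. Growth was scored as inhibition against vehicle-only controls.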
The nature of assay [3]: NCI Yeast Anticancer Drug Screen. Data for the sgs1 mgt1 strain (AID 161).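 Further: 0% = growth of cultures given vehicle only.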 Particulars: S. cerevisiae sgs1 mgt1 strain, stronger effect = higher value. In a few lines:
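Mutant yeast exposed to compound; growth scored against vehicle-only wells.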

A short description of assay [4]: NCI Yeast Anticancer Drug Screen. Data for the cln2 rad14 strain (AID 165).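 Further: 0% = growth equal to vehicle treated cultures.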 Particulars: S. cerevisiae cln2 rad14 strain, stronger effect = higher value. In short, it runs like this: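 Growth of compound-exposed yeast (cln2 rad14 genotype) measured and expressed as inhibition relative to vehicle.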
Assay [5] can be described thus: NCI Yeast Anticancer Drug Screen. Data for the bub3 strain (AID 167). Conditions: S. cerevisiae bub3 mutant strain, stronger effect = higher value. In short, it runs like this:
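Part of a panel of yeast mutants defective in DNA damage repair or cell cycle regulation. Each strain is grown with compound, and inhibition is calculated relative to solvent-treated cultures.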

Assay [6] can be described thus: NCI Yeast Anticancer Drug Screen. Data for the mlh1 rad18 strain (AID 175). Particulars: S. cerevisiae mlh1 rad18 strain growth inhibition, stronger effect = higher value. In short, it runs like this:
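In this whole-cell yeast screen, a strain with altered DNA damage repair is challenged with compound, and its growth is measured against matched vehicle-treated controls.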

Setting [7] is: at 5.0 µM (retest, dose inferred, filed as 0.5).
Where [8] appears, read: at 50.0 µM (retest, dose inferred, filed as 5.0).

Molecules are shown by their SMILES. This is part of a sample that, as a whole, favours compounds with a hit. Of some 79,000 tested, about 15% had one in any assay. A number with no mark means an inactive call. Active and inactive are the calls of the source. No stated cut-off is given here; in the data, active means growth inhibition above about 70%; inactive means the rest.

Here are results for ten compounds from PubChem BioAssay (NCI).

In the case of `CCCCCOC(=O)CSC#N`, the growth inhibition in assay [1] (setting [7]) is 93% (active); in assay [1] (setting [8]), 99% (active); in assay [1] (at 50.0 µM), 98.7% (active); in assay [2] (setting [7]) it was 97% (active); in assay [2] (setting [8]) it was 99% (active); in assay [2] (at 50.0 µM) it was 99% (active). Moreover, the growth inhibition in assay [3] (setting [7]) is 96% (active); in assay [3] (setting [8]), 98% (active); in assay [3] (at 50.0 µM), 98.8% (active); in assay [4] (setting [7]) it was 79% (active); in assay [4] (setting [8]), 99% (active); in assay [4] (at 50.0 µM), 98.5% (active). For the same compound, the growth inhibition in assay [5] (setting [7]) is 96% (active); in assay [5] (setting [8]), 99% (active); in assay [5] (at 50.0 µM), 98.7% (active); in assay [6] (setting [7]), 91% (active); in assay [6] (setting [8]) it was 99% (active); in assay [6] (at 50.0 µM), 98.8% (active).

For `OB1c2ccccc2CCc2ccccc21`, the growth inhibition in assay [1] (setting [7]) is -4%; in assay [1] (setting [8]) it was 99% (active); in assay [1] (at 50.0 µM) it was 99.3% (active); in assay [2] (setting [7]), -7%; in assay [2] (setting [8]) it was 99% (active); in assay [2] (at 50.0 µM) it was 99.5% (active). The growth inhibition in assay [3] (setting [7]) was -4%; in assay [3] (setting [8]), 99% (active); in assay [3] (at 50.0 µM), 99.5% (active); in assay [4] (setting [7]) it was -13%; in assay [4] (setting [8]) it was 98% (active); in assay [4] (at 50.0 µM), 96.6% (active). Moreover, the growth inhibition in assay [5] (setting [7]) was -25%; in assay [5] (setting [8]), 99% (active); in assay [5] (at 50.0 µM), 99.2% (active); in assay [6] (setting [7]) it was -2%; in assay [6] (setting [8]) it was 99% (active); in assay [6] (at 50.0 µM), 99% (active).

As for `Cc1scnc1C(C#N)(c1ccccc1)c1ccccc1`, the growth inhibition was 9% in assay [1] (setting [7]); 97% (active) in assay [1] (setting [8]); 98.5% (active) in assay [1] (at 50.0 µM); 4% in assay [2] (setting [7]); 98% (active) in assay [2] (setting [8]); 98.5% (active) in assay [2] (at 50.0 µM). In addition, the growth inhibition in assay [3] (setting [7]) was 4%; in assay [3] (setting [8]) it was 98% (active); in assay [3] (at 50.0 µM), 98.7% (active); in assay [4] (setting [7]) it was 8%; in assay [4] (setting [8]), 98% (active); in assay [4] (at 50.0 µM), 98.5% (active). Besides, the growth inhibition in assay [5] (setting [7]) is 9%; in assay [5] (setting [8]), 97% (active); in assay [5] (at 50.0 µM) it was 98.8% (active); in assay [6] (setting [7]) it was 7%; in assay [6] (setting [8]) it was 97% (active); in assay [6] (at 50.0 µM) it was 98.5% (active).

`CCC(CO)Nc1nc2ccc(Br)cc2c2ccccc12` (stereo not given): the growth inhibition in assay [1] (setting [7]) is 15%; in assay [1] (setting [8]), 82% (active); in assay [1] (at 50.0 µM), 76% (active); in assay [2] (setting [7]), 4%; in assay [2] (setting [8]) it was 59%; in assay [2] (at 50.0 µM), 49.5%. Also, the growth inhibition in assay [3] (setting [7]) was 5%; in assay [3] (setting [8]), 95% (active); in assay [3] (at 50.0 µM) it was 86% (active); in assay [4] (setting [7]) it was 0%; in assay [4] (setting [8]), 56%; in assay [4] (at 50.0 µM), 66%. For the same compound, the growth inhibition in assay [5] (setting [7]) was 2%; in assay [5] (setting [8]), 84% (active); in assay [5] (at 50.0 µM), 63.6%; in assay [6] (setting [7]), 8%; in assay [6] (setting [8]), 96% (active); in assay [6] (at 50.0 µM), 93.9% (active).

Consider `BrC1=CC(Br)=C2N=C(C(Br)(Br)Br)N=C3N=C(C(Br)(Br)Br)N=C1N32`, for which the growth inhibition in assay [1] (setting [7]) is 27%; in assay [1] (setting [8]), 97% (active); in assay [1] (at 50.0 µM), 99% (active); in assay [2] (setting [7]), 15%; in assay [2] (setting [8]), 98% (active); in assay [2] (at 50.0 µM), 99.5% (active). The growth inhibition in assay [3] (setting [7]) is 20%; in assay [3] (setting [8]), 99% (active); in assay [3] (at 50.0 µM) it was 99.8% (active); in assay [4] (setting [7]), 5%; in assay [4] (setting [8]), 97% (active); in assay [4] (at 50.0 µM), 98.2% (active). For the same compound, the growth inhibition was 0% in assay [5] (setting [7]); 97% (active) in assay [5] (setting [8]); 99.2% (active) in assay [5] (at 50.0 µM); 30% in assay [6] (setting [7]); 97% (active) in assay [6] (setting [8]); 99% (active) in assay [6] (at 50.0 µM).

Turning to `C=C(CN(C)C)C(=O)c1ccccc1Cl`, the growth inhibition is -10% in assay [1] (setting [7]); 90% (active) in assay [1] (setting [8]); 90.8% (active) in assay [1] (at 50.0 µM); -15% in assay [2] (setting [7]); 80% (active) in assay [2] (setting [8]); 92.7% (active) in assay [2] (at 50.0 µM). Also, the growth inhibition in assay [3] (setting [7]) was 15%; in assay [3] (setting [8]), 95% (active); in assay [3] (at 50.0 µM), 92.5% (active); in assay [4] (setting [7]) it was -10%; in assay [4] (setting [8]) it was 25%; in assay [4] (at 50.0 µM), 7.9%. For the same compound, the growth inhibition is -14% in assay [5] (setting [7]); 96% (active) in assay [5] (setting [8]); 70.6% (active) in assay [5] (at 50.0 µM); 46% in assay [6] (setting [7]); 98% (active) in assay [6] (setting [8]); 98.1% (active) in assay [6] (at 50.0 µM).

In the case of `CC(=O)CCCOC(C)=O`, the growth inhibition in assay [1] (setting [7]) is 63%; in assay [1] (setting [8]) it was 78% (active); in assay [1] (at 50.0 µM), 14.7%; in assay [2] (setting [7]) it was 22%; in assay [2] (setting [8]), 40%; in assay [2] (at 50.0 µM), -5.8%. Moreover, the growth inhibition is 77% (active) in assay [3] (setting [7]); 78% (active) in assay [3] (setting [8]); 7.85% in assay [3] (at 50.0 µM); 10% in assay [4] (setting [7]); 22% in assay [4] (setting [8]); 24.6% in assay [4] (at 50.0 µM). In addition, the growth inhibition in assay [5] (setting [7]) is 62%; in assay [5] (setting [8]), 86% (active); in assay [5] (at 50.0 µM), -0.55%; in assay [6] (setting [7]), 45%; in assay [6] (setting [8]), 75% (active); in assay [6] (at 50.0 µM), 31.6%.

As for `CC(=O)Sc1ccc(Br)cc1`, the growth inhibition in assay [1] (setting [7]) is 0%; in assay [1] (setting [8]), 73% (active); in assay [1] (at 50.0 µM), 45.3%; in assay [2] (setting [7]) it was 3%; in assay [2] (setting [8]), 52%; in assay [2] (at 50.0 µM) it was 36.9%. Further, the growth inhibition is 3% in assay [3] (setting [7]); 60% in assay [3] (setting [8]); 34.9% in assay [3] (at 50.0 µM); -1% in assay [4] (setting [7]); 40% in assay [4] (setting [8]); -2.05% in assay [4] (at 50.0 µM). For the same compound, the growth inhibition in assay [5] (setting [7]) is 1%; in assay [5] (setting [8]), 68%; in assay [5] (at 50.0 µM), 60.3%; in assay [6] (setting [7]) it was -2%; in assay [6] (setting [8]) it was 76% (active); in assay [6] (at 50.0 µM) it was 71.2% (active).

Take `Oc1ccc(N=Nc2ccccc2)c(O)c1.Oc1ccc(N=Nc2ccccc2)c(O)c1.[Cu]`: the growth inhibition was 13% in assay [1] (setting [7]); 96% (active) in assay [1] (setting [8]); 98.1% (active) in assay [1] (at 50.0 µM); 16% in assay [2] (setting [7]); 98% (active) in assay [2] (setting [8]); 98.2% (active) in assay [2] (at 50.0 µM). The growth inhibition in assay [3] (setting [7]) was 21%; in assay [3] (setting [8]) it was 97% (active); in assay [3] (at 50.0 µM) it was 98.9% (active); in assay [4] (setting [7]), 1%; in assay [4] (setting [8]) it was 92% (active); in assay [4] (at 50.0 µM), 97.3% (active). Besides, the growth inhibition in assay [5] (setting [7]) is 15%; in assay [5] (setting [8]), 95% (active); in assay [5] (at 50.0 µM) it was 97% (active); in assay [6] (setting [7]), 12%; in assay [6] (setting [8]), 96% (active); in assay [6] (at 50.0 µM), 97.1% (active).

`Oc1c(N2CCOCC2)cc(-c2cc(N3CCOCC3)c(O)c3ccccc23)c2ccccc12`: the growth inhibition in assay [1] (setting [7]) was 26%; in assay [1] (setting [8]), 30%; in assay [1] (at 50.0 µM) it was 82.2% (active); in assay [2] (setting [7]) it was 35%; in assay [2] (setting [8]) it was 38%; in assay [2] (at 50.0 µM) it was 86.3% (active). Also, the growth inhibition in assay [3] (setting [7]) was -19%; in assay [3] (setting [8]), 9%; in assay [3] (at 50.0 µM), 50.3%; in assay [4] (setting [7]) it was 9%; in assay [4] (setting [8]), 21%; in assay [4] (at 50.0 µM), 42.5%. The growth inhibition in assay [5] (setting [7]) is 16%; in assay [5] (setting [8]), 43%; in assay [5] (at 50.0 µM), 51.6%; in assay [6] (setting [7]) it was 35%; in assay [6] (setting [8]) it was 39%; in assay [6] (at 50.0 µM) it was 80.5% (active).
